Assay results from PubChem BioAssay AID1159580 (chemical genetic matrix, 2015).
“And” between values parts separate entries of the source, which are not always exact repeats. Equal values may be shown once. In all, about 5,500 compounds went through this assay and about 2,000 (36%) were called active. Not shown: some 18% with an inconclusive outcome. Rule as the data show it: active = normalized growth mostly below about 0.91 (no sharp cut-off); inconclusive = no clear call, values can overlap the other calls; inactive = mostly above about 0.92. Some of the results follow.

Experiment: chemical genetic growth profiling, strain panel (AID 1159580);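 also: tested at 20 µM; growth read once vehicle control cultures reached saturation at 30 °C; 1 = growth at the plate median or of vehicle wells; lower values mean less growth of the strain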
Settings: S. cerevisiae deletion strains, growth OD

Measured: normalized growth

CCC1C(=O)OCC1Cc1cncn1C (stereo not given)
inactive: locus YAL013W, strain DEP1, active compounds read low 1.01 and 0.986 | locus YAL021C, strain ccr4, active compounds read low 1.01 | locus YAL026C, strain drs2, active compounds read low 1.01 and 1.02 | locus YAL030W, strain snc1, active compounds read low 1.03 and 1.01 | locus YAL040C, strain CLN3, active compounds read low 1.04 and 1.02 | locus YBL061C, strain skt5, active compounds read low 1.03 and 1.02 | locus YBR009C, strain hhf1, active compounds read low 1.01 and 1 | locus YBR021W, strain FUR4, active compounds read low 0.985 and 1 | locus YBR023C, strain chs3, active compounds read low 1.03 and 1.02 | locus YBR171W, strain sec66, active compounds read low 1.02 and 1.03 | locus YBR229C, strain ROT2, active compounds read low 1.01 | locus YBR231C, strain swc5, active compounds read low 1.02 and 1.01 | locus YBR279W, strain paf1, active compounds read low 1.03 and 1.01 | locus YCL011C, strain gbp2, active compounds read low 1.03 and 1.02 | locus YCL016C, strain dcc1, active compounds read low 1.03 and 1.02 | locus YCL029C, strain bik1, active compounds read low 1.03 and 0.998 | locus YCL061C, strain MRC1 (second series), active compounds read low 1.01 and 0.993 | locus YCL061C, strain MRC1, active compounds read low 1.01 | locus YCL069W, strain vba3, active compounds read low 1.02 and 1.01 | locus YCR088W, strain abp1, active compounds read low 1.02 and 1 | locus YDL005C, strain med2, active compounds read low 1.01 and 1.03 | locus YDL035C, strain GPR1, active compounds read low 1.01 | locus YDL040C, strain nat1, active compounds read low 1.02 and 1.01 | locus YDL074C, strain BRE1, active compounds read low 1.02 and 1.03 | locus YDL101C, strain DUN1, active compounds read low 1.02 | locus YDL134C, strain PPH21, active compounds read low 1.01 and 1.02 | locus YDL185W, strain tfp1, active compounds read low 1.02 and 1 | locus YDL192W, strain arf1, active compounds read low 1.02 and 1 | locus YDR001C, strain nth1, active compounds read low 1.01 and 1 | locus YDR069C, strain doa4, active compounds read low 1.01 and 1.02 | locus YDR101C, strain arx1, active compounds read low 1.02 and 0.975 | locus YDR137W, strain rgp1, active compounds read low 1.05 and 1.1 | locus YDR159W, strain sac3, active compounds read low 1.01 and 1.02 | locus YDR162C, strain NBP2, active compounds read low 1.01 and 1.05 | locus YDR195W, strain ref2 1 and 0.98 | locus YDR297W, strain sur2, active compounds read low 1.02 | locus YDR318W, strain mcm21, active compounds read low 1.03 and 0.997 | locus YDR334W, strain swr1, active compounds read low 1.01 and 1.02 | locus YDR335W, strain msn5, active compounds read low 1.02 | locus YDR363W, strain ESC2, active compounds read low 1.03 and 1.01 | locus YDR388W, active compounds read low 1.02 and 0.992 | locus YDR392W, strain spt3, active compounds read low 0.976 and 0.974 | locus YDR502C, strain sam2, active compounds read low 1.04 and 1.01 | locus YEL003W, strain gim4, active compounds read low 1.01 and 1.02 | locus YEL037C, strain rad23, active compounds read low 1.01 | locus YEL061C, strain CIN8 (second series), active compounds read low 1.02 and 1.03 | locus YEL061C, strain CIN8, active compounds read low 1.01 | locus YER002W, strain NOP16, active compounds read low 1.02 and 0.975 | locus YER015W, strain faa2, active compounds read low 1.02 and 1.01 | locus YER016W, strain bim1, active compounds read low 1.01 | locus YER110C, active compounds read low 1.02 and 0.99 | locus YER111C, strain swi4, active compounds read low 1.02 | locus YER155C, strain BEM2 (second series), active compounds read low 1.01 and 1.03 | locus YER155C, strain BEM2, active compounds read low 0.99 and 1 | locus YER167W, strain BCK2, active compounds read low 1.01 and 1.02 | locus YFR010W, strain ubp6, active compounds read low 1.03 and 1 | locus YGL078C, strain dbp3, active compounds read low 1.01 and 1 | locus YGL086W, strain mad1, active compounds read low 1 and 0.996 | locus YGL167C, strain pmr1, active compounds read low 1.03 | locus YGL173C, strain kem1, active compounds read low 1.01 | locus YGL227W, strain vid30, active compounds read low 1.02 | locus YGL240W, strain doc1, active compounds read low 1.01 | locus YGL248W, strain PDE1, active compounds read low 1.01 and 1.02 | locus YGL253W, strain hxk2, active compounds read low 1.01 | locus YGR078C, strain PAC10, active compounds read low 1.04 and 1 and 1.02 | locus YGR135W, strain pre9, active compounds read low 1.01 | locus YGR229C, strain SMI1, active compounds read low 1.02 and 1 and 0.999 | locus YGR252W, strain gcn5, active compounds read low 0.969 and 0.983 | locus YHR013C, strain ard1, active compounds read low 1.06 and 1.01 | locus YHR027C, strain rpn1, active compounds read low 1.02 | locus YHR030C, strain SLT2, active compounds read low 1.01 and 0.975 | locus YHR079C, strain IRE1 (second series), active compounds read low 1.03 and 0.989 | locus YHR079C, strain IRE1, active compounds read low 0.975 | locus YHR094C, strain hxt1, active compounds read low 1.02 and 0.997 | locus YHR129C, strain ARP1, active compounds read low 1.01 | locus YHR142W, strain chs7, active compounds read low 1.03 and 1.01 | locus YHR200W, strain rpn10, active compounds read low 1.01 and 0.999 | locus YIL066C, strain RNR3, active compounds read low 1.02 and 1.01 | locus YIL073C, strain SPO22, active compounds read low 1.06 and 1.02 | locus YIL125W, strain kgd1, active compounds read low 0.997 and 1.01 | locus YIR030C, strain dcg1, active compounds read low 1.02 and 0.993 | locus YJL092W, strain hpr5, active compounds read low 1.01 | locus YJL095W, strain BCK1 (second series), active compounds read low 1.02 | locus YJL095W, strain BCK1, active compounds read low 1.03 and 0.988 and 1.01 | locus YJL115W, strain asf1, active compounds read low 1.01 and 1.02 | locus YJL129C, strain trk1, active compounds read low 1.04 and 1.03 | locus YJL134W, strain LCB3, active compounds read low 1.01 | locus YJL154C, strain vps35, active compounds read low 1.02 and 1.01 | locus YJL164C, strain tpk1, active compounds read low 1.01 and 1.02 | locus YJL166W, strain qcr8, active compounds read low 1.02 | locus YJL168C, strain set2, active compounds read low 1.01 and 0.999 | locus YJL187C, strain SWE1 (second series), active compounds read low 1.02 and 1.01 | locus YJL187C, strain SWE1, active compounds read low 1.02 and 1.01 | locus YJR043C, strain POL32, active compounds read low 1.02 and 1 | locus YJR066W, strain TOR1, active compounds read low 0.971
